{"source": "PubChem BioAssay AID624312", "about": "(National Center for Advancing Translational Sciences (NCATS), 2012)", "biological_target": "Peptidyl-prolyl cis-trans isomerase NIMA-interacting 1 (Homo sapiens) (UniProt Q13526)", "sequence (Q13526 whole entry, looked up)": "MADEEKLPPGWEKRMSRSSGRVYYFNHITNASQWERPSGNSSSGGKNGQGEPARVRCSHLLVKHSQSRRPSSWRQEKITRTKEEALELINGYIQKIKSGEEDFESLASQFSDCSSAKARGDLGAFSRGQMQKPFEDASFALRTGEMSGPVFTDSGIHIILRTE", "assay": "qHTS Assay to Find Inhibitors of Pin1: Hit Validation using Tamra Binding", "conditions": "Pin1 Tamra-peptide displacement, fluorescence polarization, 10 min", "excerpt": "The unique chemical properties of Pro allow for the adoption of two completely distinct amide bond conformations (cis and trans). Peptidyl-prolyl cis/trans isomerases (PPIases) are evolutionary conserved enzymes that catalyze cis/trans isomerization of peptidyl-prolyl peptide bonds. Distinct from all other PPIases such as cyclophilins and FK506-binding proteins (FKBPs), Pin1 binds a subset of phos.Ser/Thr-Pro-containing proteins using its protein-targeting WW domain and isomerizes only specific phos.Ser/Thr-Pro bonds, which cannot be effectively catalyzed by other known PPIases. […] The goal of this screen is to find small-molecule inhibitors of Pin1 using a fluorescence polarization competition assay.In the primary screen, a HiFluor-488-labeled peptide binds to the active site of Pin1 and can be displaced by compounds. […] To validate the hits using a different read-out, this Tamra binding assays was used against all the hits identified from the primary screen. […]\nBriefly, 2 uL of Pin1 (all columns but column 3, which just receives buffer and serves as negative control) are dispensed into Greiner black solid bottom 1536-well assay plates. […] Finally, plates are transferred to a ViewLux high-throughput CCD imager (PerkinElmer), wherein end-point measurements of fluorescence polarization are acquired. […]", "note": "Records with an inconclusive call do not appear. Active and inactive are the calls of the source. Calls follow the shape of the dose curve; as a rule, active = well fitted inhibition curve with a large enough effect; inconclusive = small, poorly fitted or top-dose-only effect; inactive = no such curve, though single readings can be large or run the other way."}
{"smiles": "Cc1cc2c(C(C)C)c(O)c(O)c(C=O)c2c(O)c1-c1c(C)cc2c(C(C)C)c(O)c(O)c(C=O)c2c1O", "values": [{"measurement": "Potency", "result": "1690 nM (active)"}]}
